Bioassay records: PubChem BioAssay, Buhrlage Lab, Dana-Farber Cancer Institute and Novartis Institutes for BioMedical Research (Cambridge, Mass)
In the library only some 14% were active in any assay of this set; here they are far more common.
USP28 block: inhibitors of human USP28 deubiquitinase. Q96RU2. purified USP28, Ub-rhodamine cleavage fluorescence, 30 min. inhibition, % at 25 µM. actives 3% (n = 47,000). AID 1645857
USP8 inh: human USP8 deubiquitinase inhibition; AID 1645853; purified USP8, Ub-rhodamine cleavage fluorescence, 30 min; inhibition, % at 20 µM; actives 4.2% (n = 47,000); P40818
USP10 inh: human USP10 deubiquitinase inhibition; Q14694; purified USP10, Ub-rhodamine fluorescence, 60 min; inhibition, % at 20 µM; actives 1.1% (n = 47,000)
USP30 inh: inhibitors of human USP30 deubiquitinase. Q70CQ3. purified USP30, Ub-rhodamine cleavage fluorescence. inhibition, % at 25 µM. actives 5.3% (n = 47,000). AID 1645860
USP17 inh: inhibitors of human USP17 deubiquitinase; actives 6.5% (n = 47,000); purified USP17, Ub-rhodamine cleavage fluorescence, 3 h; inhibition, % at 50 µM; AID 1645855; A8MUK1
Starred values were filed as active, the others as inactive; / = no result shown. Cut-off read from the data, not from the text of the source: active = inhibition above about 30%; inactive = the rest.

SMILES	USP28 block	USP8 inh	USP10 inh	USP30 inh	USP17 inh
O=C(Nc1cc(F)ccc1F)c1ccc2c(c1)ncn2CCN1CCCC1	0	-12	-2	-30	-1
NS(=O)(=O)c1ccc(C(=O)Nc2cccc(-c3ccc4nncn4n3)c2)cc1	3	34*	2	0	9
CS(=O)(=O)c1cccc(-c2nnc(NC(=O)c3ccc(Cc4ccccc4)cc3)o2)c1	19	35*	41*	35*	5
O=C(Cn1c(=O)n(CCC(=O)N2CC=C(c3ccccc3)CC2)c(=O)c2ccccc21)NCc1ccco1	25	51*	4	28	63*
c1ccc(-c2nn3c(-c4ccco4)nnc3c3ccccc23)cc1	0	8	1	-2	1
CCn1cc2c(n1)c(=O)n(Cc1ccccc1)c(=O)n2CC(=O)Nc1ccc(C)cc1C	16	93*	30*	33*	36*
COc1ccc(CC(=O)N2CCN(C(=O)N(C)C)CC3(CNC(=O)C3)C2)cc1 (configuration not stated)	-9	-27	1	10	1
CCc1ccc(NC(=O)Cn2c(N3CCOCC3)nc3cc(C)n(C)c3c2=O)cc1	8	14	-5	33*	40*
COc1ccc(C(=O)Nc2cccc(-c3csc(C)n3)c2)cc1OC	46*	-10	-1	-7	-10
COCC(C)Nc1ncc(-c2cnccn2)c(-c2ccc(C)s2)n1 (configuration not stated)	12	3	2	25	63*
Nc1c(C(=O)NCCc2ccccc2)nnn1-c1ccc(F)cc1	3	5	5	9	61*
Cc1nc(C(=O)NC2(O)C(=O)c3ccccc3C2=O)cs1	22	72*	27	35*	94*
CN1CCN(C(=O)c2ccc(-c3ccc(NCc4ccccc4)nn3)cc2)CC1	0	-209	-4	1	7
Cc1cnc(NC(=O)Cn2cnc3ccccc3c2=O)s1	-7	-1	2	-2	40*
CCOC(=O)Cn1c(=O)n(Cc2ccccc2)c(=O)c2ccccc21	-11	2	0	-8	-12
COc1ccc(S(=O)(=O)N2CCOCC2)cc1NC(=O)COc1ccc(C)cc1	8	-9	-1	0	-2
Cc1ccc2nc(Nc3nc(-c4cnc(N5CCCC5)nc4C)cc(=O)[nH]3)nc(C)c2c1	-7	2	1	2	-1
COc1nc(OC)nc(N2CCC(NC(=O)C(Cc3ccc(C)cc3)NC(C)=O)CC2)n1 (configuration not stated)	7	-2	0	34*	20
Cc1cc(S(=O)(=O)NCCn2cnc3ccccc32)ccc1F	-6	-36	-1	-18	-23
COc1cccc2c1OC(C)(C)[C@H]1CC3(CCN(C(=O)COc4cccnc4)CC3)CO[C@H]21	-5	67*	-2	-142	28
Cc1cc(=O)n(CC(=O)NCc2ccc3c(c2)OCO3)c(-c2ccc(F)cc2)n1	-1	-1	13	2	7
O=C(Cn1cc(C(=O)c2ccc(F)cc2)c(=O)c2ccccc21)Nc1ccc2c(c1)OCO2	12	71*	47*	42*	12
CCOC(=O)c1csc(-c2ccc(F)cc2F)n1	42*	25	0	18	5
Cc1cccc(NC(=O)Nc2ccc(C)n(CC(=O)Nc3ccc(C)c(C)c3)c2=O)c1	-3	74*	42*	-14	-8
COc1cnc(CSc2nccc(C)n2)cc1OCC(=O)Nc1ccccc1F	0	-33	-2	6	-9
SMILES	USP28 block	USP8 inh	USP10 inh	USP30 inh	USP17 inh
O=C(CSc1cn(Cc2ccccc2Cl)c2ccccc12)N1CCOCC1	18	-35	2	37*	14
O=C(c1cc2ccccc2o1)N1CC=C(c2ccccc2)CC1	34*	21	12	50*	36*
COc1cccc(C2CC(=O)Nc3c2sc(C(=O)O)c3-c2ccc(C)cc2)c1 (configuration not stated)	3	17	3	30*	14
c1ccc(CNc2ccc(-c3ccccc3)nn2)cc1	37*	57*	10	45*	28
COc1cccc(OC)c1C(=O)Nc1c(NCc2ccccc2)c2ccccc2oc1=O	18	-52	0	17	30*
O=C(Nc1nc2c(s1)CN(C(=O)/C=C/c1ccco1)CC2)c1cnccn1	2	-81	-12	-107	-4
CN1CCn2c(-c3cccnc3)cnc2C12CCN(c1ncccn1)CC2	-3	-90	-5	-6	-26
CCCc1cc(C2CCCN2S(=O)(=O)c2ccc3c(c2)OCCN3C(C)=O)no1 (configuration not stated)	49*	-10	-1	0	-6
CC(C)(C)OC(=O)N1CCCC(Cc2cnc(-c3cn[nH]c3)cn2)C1 (configuration not stated)	10	-12	3	14	-13
Cc1cc(=O)[nH]c(NC2CCN(CC(=O)Nc3ccc4c(c3)OCCO4)CC2)n1	2	0	-2	-18	-1
O=C(Nc1nc2ccc(F)cc2s1)c1cc(Cl)sc1Cl	5	70*	26	-4	3
O=C(COC(=O)c1ccccc1F)Nc1ccc2[nH]c(=O)[nH]c2c1	37*	5	15	18	18
CCOC(=O)N1CCN(C(=O)Cc2csc(NC(=O)c3ccc(=O)[nH]c3)n2)CC1	-11	5	-9	-41	-7
O=C(Nc1ccc(N2CCOCC2)cc1)c1sc2cc(F)ccc2c1Cl	-4	3	4	-10	-7
CSc1ncn(-c2nc(N(C)C)nc(N3CCCCCC3)n2)n1	26	5	2	18	5
CCOc1cccc(-c2noc(-c3nn(-c4cccc(C)c4)ccc3=O)n2)c1	-7	88*	9	-3	1
CC(C)OC(=O)c1cc2c(ccn2-c2ccc(F)cc2)n1CC(=O)NC1CCCCC1	18	23	-5	19	23
O=C(NCc1ccc2c(c1)OCO2)c1c(O)c2cnn(Cc3ccccc3)c2[nH]c1=O	-3	57*	12	0	7
O=C(NCCc1cccnc1)c1nc(-c2cn(-c3nccs3)cn2)n2ccccc12	-5	-16	-11	-108	45*
C[C@H](NC(=O)Cc1ccccc1F)c1nc2cc(-c3ccccc3F)ncn2n1	37*	39*	40*	64*	42*
CSc1nc2ncc3c(=O)n(CCN4CCOCC4)ccc3n2n1	8	7	-2	2	4
Cc1c(S(=O)(=O)NC2CCCCNC2=O)sc2ccc(Cl)cc12 (configuration not stated)	6	1	2	10	51*
Fc1ccc(CSc2nnc(-c3ccccn3)n2Cc2ccco2)cc1	56*	-5	9	23	1
Cc1ccc(NC(=O)NC2CCc3ncc(C(F)(F)F)n3C2)cc1 (configuration not stated)	-10	-8	0	-19	-7
O=C(c1nnsc1Sc1ccc(Cl)cc1)N1CCOCC1	-2	11	9	0	4
